Assay [1] is described as follows: Nuclear factor erythroid 2-related factor 2/antioxidant responsive element (Nrf2/ARE) small molecule agonists: qHTS cell viability counter screen in human keratinocytes (AID 1919968; active = well fitted curve in the direction sought with a large enough effect in the repeat runs; an effect the other way counts as inactive or inconclusive; also: nearly all actives have a fitted effect of over 55% in size; also: potency is read from the fitted curve at half-maximal effect). In outline: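 In human HaCaT keratinocytes stably expressing an ARE-driven luciferase, compound exposure lasted 23 h at 37 C under 5% CO2. Viable cells are quantified with a protease-based fluorogenic reagent (CellTiter-Fluor) read 1 h after addition.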

Assay [2] can be described thus: Nuclear factor erythroid 2-related factor 2/antioxidant responsive element (Nrf2/ARE) small molecule agonists: luciferase reporter gene qHTS assay in human keratinocytes (AID 1919969). Also: nearly all actives have a fitted effect of over 35% in size. Also: potency is read from the fitted curve at half-maximal effect. In general terms: Reporter assays use an easily measured gene product as a stand-in for the process of interest.
The target of assay [3] is Gonadotropin-releasing hormone receptor (Homo sapiens) (UniProt P30968). The assay can be described thus: Human gonadotropin-releasing hormone receptor (GnRHR) small molecule agonists, calcium flux assay in GnRHR-HEK293 cells (AID 1920063). Also: nearly all actives have a fitted effect of over 35% in size. Put shortly: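 Intracellular calcium rise is the read-out: engineered human GnRHR HEK293 cells, dye-loaded, are exposed to DMSO-dissolved compounds and fluorescence at Ex/Em 480/540 is tracked for 3 min.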
Gonadotropin-releasing hormone receptor (Homo sapiens), sequence (P30968 whole entry, looked up): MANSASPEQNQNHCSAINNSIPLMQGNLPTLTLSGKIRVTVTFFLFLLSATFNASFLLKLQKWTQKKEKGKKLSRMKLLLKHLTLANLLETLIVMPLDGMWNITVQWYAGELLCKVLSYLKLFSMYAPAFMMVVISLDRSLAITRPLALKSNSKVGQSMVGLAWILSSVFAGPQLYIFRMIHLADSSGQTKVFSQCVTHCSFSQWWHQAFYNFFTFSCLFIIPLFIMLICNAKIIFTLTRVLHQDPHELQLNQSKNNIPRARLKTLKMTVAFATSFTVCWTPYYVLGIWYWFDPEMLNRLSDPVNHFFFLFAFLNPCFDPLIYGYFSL
Background: A change in cytosolic calcium serves as a functional read-out for many receptors and channels.

The target in assay [4] is KiSS-1 receptor (Homo sapiens) (UniProt Q969F8). The assay can be described thus: Human kisspeptin (KISS1R) small molecule agonists, calcium flux assay in KISS1R-HEK293 cells (AID 1920064; active = well fitted curve in the direction sought with a large enough effect in the repeat runs; an effect the other way counts as inactive or inconclusive). In outline:
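Concentration-response testing used 15 concentrations in triplicate on human KISS1R-expressing HEK293 cells. Calcium-dependent fluorescence (Ex/Em 480/540) was followed kinetically for 3 min after compound transfer.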

Assay [5] is described as follows: G protein-coupled receptor (GPCR) small molecule agonists, calcium flux assay: HEK293 wild type cell line counter screen (AID 1920065). Put shortly:
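Fluorescence intensity signals activation. After overnight (18 h) culture and a 1 h calcium dye load at 37 C, compounds are added by pin tool and the plate read at 480/540 nm for 3 min in 1 s steps.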

Assay [6] in a line: p53 small molecule agonists, cell-based qHTS assay with human liver microsomes (AID 1963577).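 Also: p53 response element beta-lactamase reporter cells with liver microsomes plus NADPH.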 In outline: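 p53RE-bla cells; 5 h settle, 37 C/5% CO2; cpd + HLM 0.5 mg/mL + NADPH 0.5 mg/mL (final); 16 h 37 C; LiveBLAzer 2 h RT dark; fluorescence readout.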
Assay [7] can be described thus: p53 small molecule agonists, cell-based qHTS assay with rat liver microsomes (AID 1963578). Put shortly: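 Rat liver microsome activation: microsomes 0.5 mg/mL, NADPH 0.5 mg/mL final; p53RE-bla cells, 16 h 37 C; LiveBLAzer readout, 2 h RT dark.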
On the technique in general: qHTS replaces the single test concentration by a dilution series.

The nature of assay [8]: p53 small molecule agonists, cell-based qHTS assay with human liver microsomes: qHTS cell viability counter screen (AID 1963579). Also: nearly all actives have a fitted effect of over 45% in size. In outline:
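Luminescent CellTiter-Glo read-out, 30 min at room temperature, gauged cytotoxicity in p53RE-bla cells exposed 16 h at 37 C to DMSO-dissolved compounds with metabolic activation by human liver microsomes and NADPH, each 0.5 mg/mL final.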

The nature of assay [9]: p53 small molecule agonists, cell-based qHTS assay with rat liver microsomes: qHTS cell viability counter screen (AID 1963580). Also: nearly all actives have a fitted effect of over 45% in size. Also: potency is read from the fitted curve at half-maximal effect. Put shortly: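 After the beta-lactamase ratio was read, CellTiter-Glo was added to the same wells and luminescence measured at 30 min; cells had been treated 16 h at 37 C with compounds, rat liver microsomes and NADPH (0.5 mg/mL final each).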
A short description of assay [10]: p53 small molecule agonists, cell-based qHTS assay: qHTS cell viability counter screen (AID 1963581). Also: nearly all actives have a fitted effect of over 45% in size. In outline:
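Luminescence from CellTiter-Glo, reflecting ATP content, serves as the cytotoxicity measure; it is taken after the 2 h reporter substrate step in HCT-116 p53RE-bla cells dosed for 16 h at 37 C.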

A short description of assay [11]: p53 small molecule agonists, cell-based qHTS assay (AID 1963582; active = well fitted activation curve with a large enough effect in the signal ratio in the repeat runs, not every such curve was filed as active; the % refers to the signal ratio). Put shortly: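 After plating, p53RE-bla cells sat 5 h in the incubator; compounds or DMSO vehicle were pinned in; a 16 h incubation at 37 C followed; FRET substrate was added and, 2 h later at RT, fluorescence was measured.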
Assay [12] deals with 5-hydroxytryptamine receptor 2A (Homo sapiens) (UniProt P28223). In words: 5-hydroxytryptamine receptor 2A (HTR2A) small molecule antagonists, cell-based qHTS assay (AID 1963586). Also: nearly all actives have a fitted effect of over 45% in size. In outline:
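CHO cells stably expressing human HTR2A were plated for 18 h at 37 C, then loaded with calcium dye for 1 h. Compounds were preincubated 5 min at room temperature before DOI (4 nM solution) was added. Kinetic fluorescence was read for 3 min.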

Assay [13] has the same target. The assay can be described thus: 5-hydroxytryptamine receptor 2A (HTR2A) small molecule agonists, cell-based qHTS assay (AID 1963587). Also: nearly all actives have a fitted effect of over 30% in size. In outline:
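CHO cells stably expressing human HTR2A, plated 18 h, loaded with calcium dye 1 h at 37 C. Agonist mode: compounds added and intracellular calcium fluorescence recorded kinetically for 2 min at 1 sec intervals.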

Assay [14] concerns the target Muscarinic acetylcholine receptor M1 (Homo sapiens) (UniProt P11229). In words: Cholinergic receptor muscarinic 1 (CHRM1) small molecule antagonists, cell-based qHTS assay (AID 1963588). Also: nearly all actives have a fitted effect of over 40% in size. Put shortly: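 Compounds were tested at 15 concentrations in three independent runs. Dye-loaded CHRM1-CHO cells were exposed 5 min at room temperature before stimulation by acetylcholine added at 50nM. Intracellular calcium was read kinetically on FDSS for 3 min.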

For assay [15] the target is unchanged. The assay can be described thus: Cholinergic receptor muscarinic 1 (CHRM1) small molecule agonists, cell-based qHTS assay (AID 1963589). Also: nearly all actives have a fitted effect of over 35% in size. Put shortly: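 Fluorescent calcium dye reports M1 activation in stably transfected CHO cells. Compounds, 15 concentrations, added after 1 h dye loading at 37 C; kinetic reading at 1 sec intervals.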
Assay [16] is described as follows: cAMP Responsive Elements (CRE) small molecule antagonists, cell-based qHTS assay (AID 1963591; active = well fitted inhibition curve with a large enough effect in the signal ratio in the repeat runs, not every such curve was filed as active; the % refers to the signal ratio). In outline: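 Stimulation used NKH477 at a final 0.25 uM for 3 h in compound-treated CRE-bla HEK293T cells, seeded 18 h beforehand. Reporter activity was measured with LiveBLAzer B/G FRET substrate after 2 h at room temperature.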
In assay [17] the target is D(2) dopamine receptor (Homo sapiens) (UniProt P14416). In words: Dopamine D2 receptor (DRD2) small molecule agonists, cell-based qHTS assay (AID 1963594). Also: nearly all actives have a fitted effect of over 35% in size. Put shortly: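 HEK293 cells stably expressing human DRD2, pre-treated with PDE inhibitor Ro20-1724 (0.1 mM final) and compound 10 min at room temperature, then stimulated with NKH477 (200nM […]) for 30 min. cAMP read by HTRF (665/620 nm).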
D(2) dopamine receptor (Homo sapiens), sequence (P14416 whole entry, looked up): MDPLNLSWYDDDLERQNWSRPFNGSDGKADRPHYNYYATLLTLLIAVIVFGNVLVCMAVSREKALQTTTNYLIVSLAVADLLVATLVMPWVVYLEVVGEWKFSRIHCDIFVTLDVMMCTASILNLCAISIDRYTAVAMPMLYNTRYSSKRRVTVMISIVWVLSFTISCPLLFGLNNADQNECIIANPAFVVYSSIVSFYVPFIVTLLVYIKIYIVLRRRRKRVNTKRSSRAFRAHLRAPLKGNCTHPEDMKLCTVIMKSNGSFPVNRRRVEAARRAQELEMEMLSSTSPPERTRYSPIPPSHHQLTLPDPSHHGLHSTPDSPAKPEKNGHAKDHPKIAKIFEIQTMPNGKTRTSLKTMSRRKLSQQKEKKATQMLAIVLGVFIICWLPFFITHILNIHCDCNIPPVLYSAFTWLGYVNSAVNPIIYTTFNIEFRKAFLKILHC

For assay [18] the target is unchanged. In words: Dopamine D2 receptor (DRD2) small molecule antagonists, cell-based qHTS assay (AID 1963595; active = well fitted inhibition curve with a large enough effect in the signal ratio in the repeat runs, with a control signal flat; the % refers to the signal ratio). In outline: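 Antagonist mode in DRD2-HEK293 cells: after compound addition with 0.1 mM Ro20-1724, cells received quinpirole (12 nM) and NKH477 (200 nM) for 30 min at room temperature; HTRF cAMP read after 1 h detection.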
The target in assay [19] is Beta-2 adrenergic receptor (Homo sapiens) (UniProt P07550). In words: Adrenergic beta2 receptor (ADRB2) small molecule antagonists, cell-based qHTS assay (AID 1963592). Also: series mostly up to about 92 µM; nearly all actives have a fitted effect of over 50% in size. In outline:
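Assay format: CHO-ADRB2 cells, 18-20hr seeding at 37C/5% CO2, then compound plus 1nM isoproterenol agonist mix for 0.5hr RT. Homogeneous time-resolved fluorescence cAMP detection after 1hr, expressed as 665/615 nm ratio.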

Assay [20] is described as follows: cAMP Responsive Elements (CRE) small molecule agonists, cell-based qHTS assay (AID 1963590). In outline: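 Compound exposure lasted 3 h at 37 C/5% CO2 in CRE-bla HEK 293T cells grown in assay medium with 10% dialyzed FBS and 25 mM HEPES. Reporter signal came from LiveBLAzer B/G FRET substrate, 2 h, room temperature.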

From PubChem BioAssay (Tox21) come the findings set out here.

Results filed as inconclusive are left out. The source made the active and inactive calls. Unless noted, calls follow the shape of the full dose curve.

Beta-2 adrenergic receptor (Homo sapiens), sequence (P07550 whole entry, looked up): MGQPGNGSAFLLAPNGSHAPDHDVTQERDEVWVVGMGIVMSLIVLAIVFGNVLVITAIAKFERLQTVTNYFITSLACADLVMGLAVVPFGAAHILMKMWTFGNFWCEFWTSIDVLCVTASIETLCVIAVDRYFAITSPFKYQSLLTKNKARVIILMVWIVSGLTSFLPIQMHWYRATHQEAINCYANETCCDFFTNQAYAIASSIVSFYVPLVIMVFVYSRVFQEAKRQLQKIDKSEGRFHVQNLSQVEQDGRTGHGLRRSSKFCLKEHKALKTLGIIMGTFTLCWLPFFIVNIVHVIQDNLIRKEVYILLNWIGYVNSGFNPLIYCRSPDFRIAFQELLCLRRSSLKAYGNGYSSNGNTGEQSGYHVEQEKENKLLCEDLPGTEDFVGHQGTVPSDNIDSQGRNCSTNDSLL
5-hydroxytryptamine receptor 2A (Homo sapiens), sequence (P28223 whole entry, looked up): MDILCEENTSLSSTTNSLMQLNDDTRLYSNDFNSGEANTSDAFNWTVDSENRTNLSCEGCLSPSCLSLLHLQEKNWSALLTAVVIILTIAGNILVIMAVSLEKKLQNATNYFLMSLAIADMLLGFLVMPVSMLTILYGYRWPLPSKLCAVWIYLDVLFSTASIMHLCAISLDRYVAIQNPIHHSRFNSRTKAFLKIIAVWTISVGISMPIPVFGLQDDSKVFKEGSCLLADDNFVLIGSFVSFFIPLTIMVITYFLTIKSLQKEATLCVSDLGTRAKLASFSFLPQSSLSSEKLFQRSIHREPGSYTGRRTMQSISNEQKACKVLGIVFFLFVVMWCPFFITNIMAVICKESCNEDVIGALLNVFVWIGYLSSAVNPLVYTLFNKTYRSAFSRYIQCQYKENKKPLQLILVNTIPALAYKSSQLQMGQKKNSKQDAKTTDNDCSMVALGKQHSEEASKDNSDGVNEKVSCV
KiSS-1 receptor (Homo sapiens), sequence (Q969F8 whole entry, looked up): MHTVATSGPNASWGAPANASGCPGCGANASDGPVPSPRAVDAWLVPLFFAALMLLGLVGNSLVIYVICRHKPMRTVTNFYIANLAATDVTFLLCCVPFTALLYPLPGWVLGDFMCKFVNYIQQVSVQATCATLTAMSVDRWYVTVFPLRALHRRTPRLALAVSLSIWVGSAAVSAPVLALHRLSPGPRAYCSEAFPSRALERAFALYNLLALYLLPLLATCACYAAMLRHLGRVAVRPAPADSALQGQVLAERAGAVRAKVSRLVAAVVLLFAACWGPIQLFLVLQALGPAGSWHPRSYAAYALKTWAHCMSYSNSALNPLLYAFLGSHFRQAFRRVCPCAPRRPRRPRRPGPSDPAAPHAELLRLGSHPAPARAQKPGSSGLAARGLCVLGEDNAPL
Muscarinic acetylcholine receptor M1 (Homo sapiens), sequence (P11229 whole entry, looked up): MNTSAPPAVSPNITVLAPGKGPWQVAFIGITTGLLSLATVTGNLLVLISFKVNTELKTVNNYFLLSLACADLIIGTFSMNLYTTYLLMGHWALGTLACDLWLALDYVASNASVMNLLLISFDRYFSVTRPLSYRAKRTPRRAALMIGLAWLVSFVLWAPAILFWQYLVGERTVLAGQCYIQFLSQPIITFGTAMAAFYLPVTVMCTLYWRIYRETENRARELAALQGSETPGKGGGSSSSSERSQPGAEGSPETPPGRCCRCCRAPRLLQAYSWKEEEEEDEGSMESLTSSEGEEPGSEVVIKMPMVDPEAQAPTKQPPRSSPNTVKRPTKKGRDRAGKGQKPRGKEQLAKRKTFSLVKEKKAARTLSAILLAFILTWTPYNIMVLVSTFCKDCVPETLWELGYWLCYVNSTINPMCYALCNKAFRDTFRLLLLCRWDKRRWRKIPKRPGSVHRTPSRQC

On to `C/C(=C\c1ccccc1)[N+](=O)[O-]`, for which the Potency in [1] is 30.6 µM (active); in assay [2] it was 15.4 µM (active); in [9], 36.3 µM (active). In addition, the Potency entry in assay [3], in assay [4], in assay [5], in assay [6], in assay [7] and in assay [8] was “inactive” throughout. For the same molecule, the Potency entry in assay [10], in assay [11], in assay [12], in assay [13], in assay [14] and in assay [15] was “inactive” throughout. The Potency result in assay [16], in assay [17] and in assay [18] was “inactive” each time.
Regarding `O=CNC(N1CCN(C(NC=O)C(Cl)(Cl)Cl)CC1)C(Cl)(Cl)Cl` (centres undefined), the Potency entry in assay [1], in [2], in assay [3], in assay [4], in assay [5] and in [6] was “inactive” each time. In addition, the Potency result in [7], in assay [8], in assay [9], in [10], in assay [11] and in assay [12] was “inactive” throughout. Also, the Potency entry in assay [15], in assay [19], in [17] and in [18] was “inactive” each time.
For `CCc1cc(OC)c(C[C@H](C)N)cc1OC`, the Potency result in assay [1], in assay [2], in assay [3], in assay [4], in assay [5] and in assay [6] was “inactive” in each case. In addition, the Potency result in [7], in assay [8], in assay [9], in [10], in [11] and in [12] was “inactive” throughout. The Potency result in assay [14], in assay [15], in assay [20], in assay [16] and in [18] was “inactive” each time.
Consider `COc1cc(CC#N)cc(OC)c1OC`, for which the Potency entry in assay [1], in [2], in assay [3], in assay [4], in assay [5] and in assay [6] was “inactive” throughout. The Potency entry in [7], in assay [8], in assay [9], in assay [10], in assay [11] and in assay [13] was “inactive” each time. For the same molecule, the Potency entry in assay [14], in assay [15], in assay [20], in assay [16], in assay [19] and in [17] was “inactive” throughout. Besides, the Potency result in [18] is “inactive”.
For the molecule `CN(C)CCc1c[nH]c2ccc(O)cc12`, the Potency entry in assay [1], in assay [3], in assay [4], in assay [5], in assay [6] and in assay [7] was “inactive” throughout. In addition, the Potency entry in assay [8], in [9], in assay [10], in assay [11], in assay [12] and in assay [14] was “inactive” throughout. In addition, the Potency entry in assay [15], in [20] and in assay [16] was “inactive” in each case. Moreover, in [2], the Potency was 67 µM (active).
`CCC(COC(=O)c1cc(OC)c(OC)c(OC)c1)(c1ccccc1)N(C)C` (centres undefined): the Potency result in assay [1], in [2], in assay [3], in assay [4], in [5] and in assay [6] was “inactive” in each case. Moreover, the Potency result in [7], in [8], in [9], in assay [10], in assay [11] and in [12] was “inactive” throughout. The Potency entry in assay [13], in assay [14], in [19], in assay [17] and in [18] was “inactive” throughout.
On to `Cc1cc(Cl)ccc1O[C@H](C)C(=O)O`, for which the Potency entry in assay [1], in assay [2], in [3], in assay [4], in assay [5] and in assay [6] was “inactive” each time. Moreover, the Potency result in assay [7], in [8], in assay [9], in assay [10], in assay [11] and in assay [12] was “inactive” throughout. The Potency result in assay [13], in [14], in assay [16], in assay [19], in assay [17] and in assay [18] was “inactive” in each case.
As to `Cn1c(CCCC(=O)O)nc2cc(N(CCCl)CCCl)ccc21`, the Potency result in [1], in assay [2], in [3], in assay [4], in assay [5] and in [6] was “inactive” each time. The Potency result in assay [7], in [8], in assay [9], in assay [10], in assay [11] and in assay [12] was “inactive” throughout. Besides, the Potency result in assay [13], in assay [14], in assay [15], in assay [20], in [17] and in [18] was “inactive” in each case.
